Source: PubChem
Cruzain Triton – qHTS Assay for Promiscuous and Specific Inhibitors of Cruzain (with detergent); Cruzipain (Trypanosoma cruzi), P25779; purified cruzain, Z-FR-AMC fluorescence, 0.01% Triton; Potency, µM, most hits filed as inhibitors; 0.43% of 200,000 active; AID 1478, 2009; note: nearly all actives have a fitted effect of over 40% in size
Target sequence (P25779 123-467 limits assumed): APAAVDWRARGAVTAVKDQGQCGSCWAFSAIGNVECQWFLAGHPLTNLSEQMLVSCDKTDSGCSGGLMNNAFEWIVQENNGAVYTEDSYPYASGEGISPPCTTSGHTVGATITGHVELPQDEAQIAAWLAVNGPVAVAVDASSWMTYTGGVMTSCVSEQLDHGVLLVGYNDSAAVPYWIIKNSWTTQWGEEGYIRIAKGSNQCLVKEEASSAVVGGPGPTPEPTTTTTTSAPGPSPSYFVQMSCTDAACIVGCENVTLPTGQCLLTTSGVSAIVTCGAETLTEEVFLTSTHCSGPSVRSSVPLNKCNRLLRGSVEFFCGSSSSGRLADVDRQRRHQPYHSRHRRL
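Purified cruzain (1.5 nM final) was preincubated with compounds for 15 min at room temperature in 100 mM sodium acetate pH 5.5, 5 mM DTT, 0.01% Triton X-100. Reaction started with 2 uM Z-FR-AMC; AMC fluorescence change over 60 s gave activity.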
Cruzain inh noDet – qHTS Assay for Promiscuous and Specific Inhibitors of Cruzain (without detergent) | Cruzipain (Trypanosoma cruzi), P25779 | purified cruzain, Z-FR-AMC fluorescence, no detergent | Potency, µM, most hits filed as inhibitors | 2.3% of 200,000 active; note: nearly all actives have a fitted effect of over 40% in size
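Purified cruzain at 1.5 nM, pre-incubated 15 min with compound at room temperature in 100 mM sodium acetate pH 5.5, 5 mM DTT, 0.00005% Triton X-100. Reaction started with 2 uM Z-FR-AMC; AMC fluorescence increase over 60 s gives rate.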
Hits are given with their value; – = inactive; ? = inconclusive. An excerpt weighted towards active compounds, which were near 2.5% of everything screened. Calls come from the whole dose curve; as a rule, active = well fitted curve in the direction sought with a large enough effect; inconclusive = small, poorly fitted or top-dose-only effect, or another doubt; inactive = no such curve, though single readings can be large; an effect the other way counts as inactive or inconclusive.

SMILES	Cruzain Triton	Cruzain inh noDet
CC(C)(C)c1ccc(-c2nc3cc(NC(=O)c4cccc(Br)c4)ccc3o2)cc1	–	–
Cc1ccc(S(=O)(=O)CC(=O)Nc2sc3c(c2C#N)CCCCC3)cc1	–	–
CN1/C(=C\C(=O)COC(=O)CNC(=O)c2ccc3ccccc3c2)C(C)(C)c2ccccc21	–	25µM
C#C[C@]1(O)CC[C@H]2C3CCC4=Cc5oncc5CC4(C)C3CCC21C (some centres not stated)	–	–
COc1cc2[nH]c(=O)n(CCCC(=O)N3CC=C(c4ccccc4)CC3)c(=O)c2cc1OC	–	?
COc1ccc(NC(=O)c2csc3c2CCCC3)cc1	–	–
O=C(Cn1nc(-c2ccc(Cl)cc2)c2ccccc2c1=O)Nc1cccc(Br)c1	–	–
CCN(CC)CCSc1nnc2c3cc(F)ccc3n(C)c2n1	16µM	13µM
O=[N+]([O-])c1cc(C(F)(F)F)cc([N+](=O)[O-])c1N1CCN(S(=O)(=O)c2ccccc2)CC1	–	–
CSCC[C@H](NC(=O)COc1ccc(Cl)cc1)c1nc2ccccc2[nH]1	7.1µM	13µM
O=C(NCc1nc2ncc(Br)cc2[nH]1)c1ccccc1	–	–
N#CC1=C(N)Nc2nc3ccccc3n2C1c1ccc(Cl)cc1 (configuration not stated)	–	32µM
C/C(CC(=O)Nc1ccc(Cl)cc1Cl)=N\NC(N)=S	10µM	7.9µM
COC(=O)c1c(NC(=O)CSc2nnnn2-c2ccccc2)sc2c1CCC(C(C)(C)C)C2 (configuration not stated)	–	6.3µM
CC(C)c1ccc(OCC(=O)N(Cc2cccs2)C2CCS(=O)(=O)C2)cc1 (configuration not stated)	–	?
Cc1cc(SCC(=O)Nc2ccc(C(F)(F)F)cc2)nc(=O)[nH]1	–	–
COc1ccc(S(=O)(=O)n2nc(C)c(S(=O)(=O)N3CCC(C)CC3)c2C)cc1C	–	–
CC(=O)c1cccc(NS(=O)(=O)c2cc(-c3onc(C)c3C)ccc2C)c1	–	–
CCOc1ccc(N=C2NC(=O)S/C2=C\c2ccc(Cl)cc2)cc1	–	4µM
CCSc1nc(N)c(C#N)c(-c2ccco2)c1C#N	?	20µM
COc1ccc(C(=O)N2CCN(c3cccc(Cl)c3)CC2)cc1	–	–
O=C(NCc1ccccc1)C1CCN(C(=O)c2cnn(-c3ccccc3)c2-n2cccc2)CC1	–	–
CC(NC(=O)CSc1nc2c(c(C(F)(F)F)n1)CCc1ccccc1-2)c1ccccc1 (configuration not stated)	–	–
c1ccc(CO[C@H]2NCCN2Cc2ccccc2)cc1	–	–
COc1ccc(S(=O)(=O)c2c(Nc3ccc(F)cc3)sc(C(=O)c3ccc(C)cc3C)c2N)cc1	–	5.01µM
SMILES	Cruzain Triton	Cruzain inh noDet
Cc1ccc(OCC(=O)NCC(=O)OCc2cc(=O)n3nc(CC(C)C)sc3n2)cc1	–	–
CCC(CC)C(=O)Nc1ccc2nc(SCC(=O)N3CCOCC3)sc2c1	–	–
CCc1cccc(NC(=O)CCS(=O)(=O)c2cc3c4c(c2)CCN4C(=O)CC3)c1	–	–
Cc1nc(N)sc1-c1csc(Nc2ccccc2)n1	25µM	13µM
CCCCCn1c(-c2ccc(OC)c(OC)c2)nc2ccccc21	–	–
O=C(CSc1ncc2c(n1)-c1ccc(Cl)cc1N(Cc1ccccc1)S2(=O)=O)Nc1ccc(F)c(F)c1	–	–
Cc1cc2ccccc2n1CCNC(=O)C1CCCCC1	–	–
COc1ccc(S(=O)(=O)NCCc2csc(-c3cccc(F)c3)n2)cc1OC	–	–
O=C(O)C[C@H](Cc1ccccc1)C(=O)O	–	–
CN1CCN(C2=C(Cl)C(=O)N(c3ccc(Cl)cc3)C2=O)CC1	?	25µM
O=C(CSc1nc2ccccc2[nH]1)c1ccc2c(c1)OCO2	–	2.5µM
COc1ccccc1NC(=O)C1=C(C)Nc2c(C(=O)Nc3cccc(C)c3)cnn2C1c1ccccc1Cl (configuration not stated)	–	25.1µM
O=c1c(N2CCN(c3cccc(Cl)c3)CC2)csc2ccc(Cl)cc12	–	–
CN(Cc1ccccc1)c1ccc(-c2nc(-c3cccnc3)no2)cc1[N+](=O)[O-]	–	25µM
CCCn1c(-c2ccc(F)cc2)nc2c(N3CCN(Cc4nc(OC)cc(OC)n4)CC3)nc(C)nc21	–	?
Cn1c2ccc(F)cc2c2nnc(SCCN3CCCCC3)nc21	14µM	13µM
Cc1cccc(C2=NN(c3ccccc3)[C@H](CO)[C@H]2c2ccccc2)c1	–	?
O=C(c1ccccc1)c1ccc(OCCCN2CCCCC2)cc1	–	–
